# Laboratory results from PubChem BioAssay.
# Activity calls are given as the source filed them.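 How the source made its calls, unless noted: active means inhibition of the reporter signal at or above 50%; inactive means inhibition below 50%.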
# What was measured:
# [1] = inhibitors of TNFa-induced NFkB p65 translocation, primary screen, imaging, HUVEC, MLSMR starter and 10KST1 sets (AID 438;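 active means inhibition above 20% together with a positive visual image hit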;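 further: compound added about 3h40 before a 20 min TNFalpha stimulation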;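 on inhibition: signal is the nuclear over cytoplasmic p65 intensity ratio per well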); details: HUVEC TNFa-induced p65 nuclear translocation; cell count: measured here: nuclei count (cytotoxicity indicator), at 2.08 µM; inhibition: at 2 µM, stronger effect = higher value, 0% TNFa-plus-vehicle, 100% no-TNFa wells
# [2] = inhibitors of mutant huntingtin aggregation, primary screen, imaging, exon1htt(103Q)mCFP cells, high-content imaging (AID 483;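 active means visual image review flags a hit and inhibition of aggregation exceeds 20%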;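 further: compound exposure lasted 3 days before fixation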;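 on nuclei count: percent of the per-plate median nuclei count of sample wells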); details: exon1htt(103Q)mCFP cell line, aggregate imaging, at 2 µM; inhibition of aggregation: stronger effect = higher value; nuclei count: measured here: cell count, toxicity
# [3] = inhibitors of E-selectin induction by TNFa, primary screen, imaging, HUVEC, immunofluorescence, MLSMR starter and 10KST1 sets (AID 487;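 active means visually confirmed hit in the image check and inhibition above 20%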;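 on inhibition: signal is fraction of cell area covered by stained E-selectin grains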;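 on nuclei count: 100% = median nuclei count of all wells on the same plate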); details: HUVEC TNFalpha-induced E-selectin immunofluorescence imaging, at 2 µM; inhibition: stronger effect = higher value; nuclei count: measured here: cell number, toxicity
# [4] = molecular target: Voltage-gated potassium channel subunit beta-2 (Rattus norvegicus) (UniProt P62483); experiment: KvBeta enzyme negative modulators, primary screen, biochemical, NADPH fluorescence (AID 622;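 active means fluorescence slope higher than the sample average by over 3 SD, cut at about -0.22 in these data, passing the limit was not always enough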;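 further: slope of raw intensity against log time taken from 70 to 1610 s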); details: recombinant KvBeta, 4-cyanobenzaldehyde reduction, at 10 µM, stronger effect = higher value
# [5] = molecular target: Voltage-gated potassium channel subunit beta-2 (Rattus norvegicus) (UniProt P62483); experiment: KvBeta positive modulators, primary screen, biochemical, NADPH fluorescence (AID 623;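 active means NADPH fluorescence slope more negative than the mean of all samples by about 3 SD, 99.7% confidence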;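 further: fluorescence intensity change per second fitted from 20 to 320 s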); details: Recombinant KvBeta, NADPH fluorescence decrease slope, 10 min; at 10 µM; stronger effect = lower value
# [6] = molecular target: Alpha-2C adrenergic receptor (Homo sapiens) (UniProt P18825); experiment: modulators of alpha2C/GIRK thallium flux, primary screen, cell-based, HEK293 alpha2C/GIRK1/2 (AID 624;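 active means fluorescence slope after compound addition differing from the mean of all screened samples at 99.7% confidence, in either direction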;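 further: slope of fluorescence ratio to pre-addition baseline per second over 15 to 24 s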); details: thallium flux BTC fluorescence, at 10 µM, actives lie on both sides
# [7] = inhibitors of Sendai virus-induced IRF3 signaling, primary screen, TLR/RLR signaling modifier project, cell-based, Sendai virus stimulus, luciferase, 10K MLSCN set (AID 602276;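 active means inhibition at or above 50% at 10 µM; inactive means inhibition below 50%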;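 further: firefly luciferase from ISG56 promoter only with Renilla not read in this screen; 0% = Sendai virus plus DMSO and 100% = medium plus DMSO without virus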); details: HEK293 RL24 IRF3 luciferase reporter, at 10 µM, stronger effect = higher value
# [8] = inhibitors of poly I:C-induced TLR3 signaling, primary screen, cell-based, poly I:C stimulus, luciferase, 10K MLSCN set (AID 602277); details: HEK293-TLR3 RL24 IRF3 luciferase reporter, at 10 µM, stronger effect = higher value
# Alpha-2C adrenergic receptor (Homo sapiens), sequence (P18825 whole entry, looked up): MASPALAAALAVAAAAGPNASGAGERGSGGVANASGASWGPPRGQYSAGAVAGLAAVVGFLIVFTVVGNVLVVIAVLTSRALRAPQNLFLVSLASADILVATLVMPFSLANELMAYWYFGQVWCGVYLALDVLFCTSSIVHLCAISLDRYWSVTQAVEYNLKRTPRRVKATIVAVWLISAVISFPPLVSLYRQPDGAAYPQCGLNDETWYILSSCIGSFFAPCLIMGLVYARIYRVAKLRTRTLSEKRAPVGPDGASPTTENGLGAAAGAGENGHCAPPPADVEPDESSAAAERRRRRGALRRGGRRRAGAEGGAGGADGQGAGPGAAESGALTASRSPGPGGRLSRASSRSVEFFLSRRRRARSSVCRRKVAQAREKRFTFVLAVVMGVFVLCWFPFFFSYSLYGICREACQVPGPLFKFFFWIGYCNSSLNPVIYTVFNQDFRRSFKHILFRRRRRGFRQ
# Voltage-gated potassium channel subunit beta-2 (Rattus norvegicus), sequence (P62483 whole entry, looked up): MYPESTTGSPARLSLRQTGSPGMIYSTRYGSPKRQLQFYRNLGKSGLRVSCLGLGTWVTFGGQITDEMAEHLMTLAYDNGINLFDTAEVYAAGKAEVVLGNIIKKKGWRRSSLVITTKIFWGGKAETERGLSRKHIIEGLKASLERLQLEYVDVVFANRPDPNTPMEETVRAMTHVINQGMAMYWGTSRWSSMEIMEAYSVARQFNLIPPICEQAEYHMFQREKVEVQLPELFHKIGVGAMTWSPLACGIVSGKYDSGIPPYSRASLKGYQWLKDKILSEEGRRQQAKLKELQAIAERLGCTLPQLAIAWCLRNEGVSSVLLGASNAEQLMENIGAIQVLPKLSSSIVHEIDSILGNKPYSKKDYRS
Structure (SMILES),cell count [1],inhibition [1],inhibition of aggregation [2],nuclei count [2] [%],inhibition [3],nuclei count [3] [%],fluorescence slope [4],NADPH fluorescence slope [5],slope [6],inhibition [7],inhibition [8]
Cc1oc(-c2ccc(Cl)cc2)cc1-c1nn2c(-c3ccoc3C)nnc2s1,644,-3.9% (inactive),-0.4% (inactive),94.6,-24.2% (inactive),105,-0.497 (inactive),-3.8e-05 (inactive),0.00371 (inactive),19.8% (inactive),23% (inactive)
Cc1nc(SCC(=O)CC(=O)OC(C)C)c(C#N)c(C)c1C,718,-3.5% (inactive),-22.8% (inactive),118,34.6% (inactive),99.8,-0.332 (inactive),1.6e-05 (inactive),0.00527 (inactive),5.7% (inactive),-3.09% (inactive)
CCCCOc1ccccc1C1C(C(N)=O)=C(C)Nc2nnnn21 (centres undefined),279,-4.7% (inactive),0.7% (inactive),88.7,-56% (inactive),97.9,-0.459 (inactive),2.7e-05 (inactive),0.0066 (inactive),17.4% (inactive),27.7% (inactive)
Cc1ccc2c(C)nc(NC3=NCN(C(C)C)CN3)nc2c1,604,4.7% (inactive),5.5% (inactive),93.5,-33.7% (inactive),125,-0.543 (inactive),1.2e-05 (inactive),0.0049 (inactive),11.3% (inactive),14.9% (inactive)
COc1ccc(-c2noc(-c3ccccc3C(=O)NCc3ccco3)n2)cc1,331,9.3% (inactive),-16.3% (inactive),77.4,-64.4% (inactive),99.2,-0.592 (inactive),-4.7e-05 (inactive),0.00789 (inactive),-8.85% (inactive),-39.1% (inactive)
CCC(=O)N1CCN=C1SCc1ccc(Cl)cc1,233,-4.9% (inactive),-22.3% (inactive),111,7.9% (inactive),106,-0.559 (inactive),5.6e-05 (inactive),0.00598 (inactive),21.3% (inactive),43.1% (inactive)
Cn1cccc1Cc1nnc(SCC(=O)Nc2ccc(F)cc2F)n1-c1ccc(F)cc1,664,-5.5% (inactive),-16.9% (inactive),93.7,-12.3% (inactive),99.4,-0.546 (inactive),-7.7e-05 (inactive),0.00521 (inactive),10.4% (inactive),32.3% (inactive)
C(=C\c1ccccc1)/CN1CCN(Cc2ccc3c(c2)OCCO3)CC1,435,0.5% (inactive),2% (inactive),104,-26.4% (inactive),120,-0.442 (inactive),2e-05 (inactive),0.00636 (inactive),14% (inactive),19.9% (inactive)
Nc1nc2n(n1)C(c1cccc(Br)c1)CC(c1ccc(F)cc1)N2 (centres undefined),886,-6.1% (inactive),9.7% (inactive),110,-59% (inactive),102,-0.608 (inactive),7.7e-06 (inactive),0.00861 (inactive),2.63% (inactive),15.8% (inactive)
O=C(c1cccc(F)c1)N1CCc2ccccc21,490,3.5% (inactive),-1.6% (inactive),107,-9.7% (inactive),114,-0.478 (inactive),-1.8e-05 (inactive),0.0055 (inactive),0.0423% (inactive),27.3% (inactive)
O=C(O)C1C2C=CC3(CN(C4CCCC4)C(=O)C13)O2 (centres undefined),521,-3.4% (inactive),24.1% (inactive),69.2,-23.3% (inactive),97.3,-0.546 (inactive),-1.2e-05 (inactive),0.00708 (inactive),12.5% (inactive),38% (inactive)
COc1ccc(N2CCN(C(=O)C(OC(C)=O)c3ccccc3)CC2)cc1 (centres undefined),594,-4.7% (inactive),-4.8% (inactive),92.4,-2.4% (inactive),95.4,-0.386 (inactive),4.8e-05 (inactive),0.00658 (inactive),11.4% (inactive),11.3% (inactive)
CC(C)(C)Nc1nc(NC(C)(C)C)nc(-n2ccnc2)n1,194,-0.8% (inactive),-0.1% (inactive),81.5,2.8% (inactive),91.6,-0.443 (inactive),1.8e-05 (inactive),0.00537 (inactive),14.6% (inactive),29% (inactive)
Cc1ccc(S(=O)(=O)N(CC(=O)NCc2ccco2)Cc2ccccc2F)cc1,308,2.4% (inactive),14% (inactive),92.3,-3.2% (inactive),103,-0.524 (inactive),1.7e-06 (inactive),0.00527 (inactive),8.9% (inactive),11.9% (inactive)
